According to PubChem BioAssay (NCI):
About 83,000 compounds went through this panel and 20% of them were active in at least one assay; those are over-represented in the sample as a whole.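 Each cell line was grown in a 96-well plate and treated with one concentration of compound for 48 hours. Values below 10 were considered active.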 Calls of active or inactive are those of the source.

Tests used:
Assay in all cases: NCI-60 one-dose screen, 48 h (100 = growth as untreated, 0 = no growth, -100 = all killed)
Conditions in all cases: 10 µM unless noted
[1] = system: NCI-H23 lung
[2] = system: NCI-H226 lung
[3] = system: NCI-H322M lung
[4] = system: HOP-62 NSCLC
[5] = system: NCI-H460 lung
[6] = system: HOP-92 NSCLC
[7] = system: NCI-H522 lung
[8] = system: A549/ATCC NSCLC
[9] = system: 786-0 renal
[10] = system: COLO 205 colon
[11] = system: DU-145 prostate
[12] = system: K-562 leukemia
[13] = system: MALME-3M melanoma
[14] = system: MDA-MB-231 breast
[15] = system: RXF 393 renal
[16] = system: SF-268 CNS
[17] = system: SF-295 CNS
[18] = system: SF-539 CNS
[19] = system: UACC-257 melanoma
[20] = system: M14 melanoma

Measured: growth

CCc1nc2c(=O)[nH]cnc2o1
inactive: [1] 107% | [2] 96.4% | [3] 97.8% | [4] 100% | [5] 105% | [6] 72.2% | [7] 108% | [8] 99.7% | [9] 110% | [10] 110% | [11] 112% | [12] 104% | [13] 83.1% | [14] 117% | [15] 102% | [16] 103% | [17] 110% | [18] 94.8% | [19] 107% | [20] 103%

C=C1C(=O)O[C@H]2[C@H]1CC/C(COC(=O)CCSCCC(=O)OC/C1=C/CC[C@@]3(C)O[C@H]3[C@H]3OC(=O)C(=C)[C@@H]3CC1)=C\CC[C@@]1(C)O[C@@H]21
inactive: [3] 80.5% | [4] 86.9% | [8] 71.1% | [11] 20.1% | [16] 24.2% | [17] 62.7%
active: [1] 9.21% | [2] -39.5% | [5] 9.87% | [6] -50.2% | [7] -75.8% | [9] -21.9% | [10] -72.3% | [12] 2.89% | [13] -13.7% | [14] -52.1% | [15] -95.3% | [18] -15.1% | [19] -13.7% | [20] -12%

CCn1c(=S)[nH]c2c(=O)n(C)c(=O)n(C)c21
inactive: [1] 105% | [2] 105% | [3] 95% | [4] 109% | [5] 123% | [6] 89.8% | [7] 90.3% | [8] 96.3% | [9] 97.1% | [10] 116% | [11] 111% | [12] 105% | [13] 99.6% | [14] 115% | [15] 106% | [16] 114% | [17] 104% | [18] 95.3% | [19] 92% | [20] 95.5%

Clc1ccc(Sc2cnc(-c3ccccc3)o2)cc1
inactive: [1] 95.5% | [2] 106% | [3] 91.9% | [4] 94.4% | [5] 110% | [6] 86.1% | [7] 99.2% | [8] 92% | [9] 93.9% | [10] 110% | [11] 104% | [12] 98.2% | [13] 102% | [14] 97.2% | [15] 115% | [16] 93.5% | [17] 97.4% | [18] 96% | [19] 93.6% | [20] 107%

CN1CCN(c2ccc(C(=O)Nc3cccc(C#Cc4cccc5[nH]nc(N)c45)c3)cc2C(F)(F)F)CC1
active: [1] -51.9% | [3] -24.6% | [4] -63.7% | [5] -68.4% | [6] -11.8% | [7] -59.1% | [8] -67.2% | [9] -70.4% | [10] -72.9% | [11] -20.3% | [12] -36.9% | [13] -66.3% | [14] -72.2% | [15] -25.4% | [16] -1.07% | [17] -58.5% | [18] -82.7% | [19] -67.1% | [20] -69.5%
inactive: [2] 15.6%

Brc1ccc(-n2cc(-c3nn[nH]n3)c(-c3cccs3)n2)cc1
inactive: [1] 92.9% | [2] 80.2% | [3] 91.9% | [4] 91.3% | [5] 105% | [6] 88.2% | [7] 88% | [8] 89.1% | [9] 96.6% | [10] 117% | [11] 107% | [12] 100% | [13] 93.7% | [14] 88.1% | [15] 105% | [16] 100% | [17] 95.3% | [18] 96% | [19] 96.1% | [20] 95.9%

CN([O-])c1nc(N(C)[O-])nc(N2CCOCC2)n1.CN([O-])c1nc(N(C)[OH2+])nc(N2CCOCC2)n1.[Fe+3]
inactive: [1] 100% [100 µM] | [2] 101% [100 µM] | [3] 104% [100 µM] | [4] 165% [100 µM] | [5] 36.1% [100 µM] | [6] 61.7% [100 µM] | [7] 52.9% [100 µM] | [8] 72.7% [100 µM] | [9] 114% [100 µM] | [10] 144% [100 µM] | [11] 63.1% [100 µM] | [12] 16.7% [100 µM] | [13] 118% [100 µM] | [14] 110% [100 µM] | [15] 75.5% [100 µM] | [17] 10.3% [100 µM] | [18] 108% [100 µM] | [19] 96.2% [100 µM] | [20] 91.7% [100 µM]
active: [16] -14.2% [100 µM]

CCn1c(=S)sc2c(Nc3ccc(F)cc3)nc(-c3cccnc3)nc21
inactive: [1] 66.2% | [2] 75.2% | [3] 76.5% | [4] 47.6% | [5] 64.5% | [6] 18.4% | [7] 40.5% | [8] 48.7% | [9] 20.5% | [10] 72.5% | [11] 77.5% | [12] 77.1% | [13] 83.9% | [14] 75% | [15] 78.6% | [16] 56.4% | [17] 50.6% | [18] 41.5% | [19] 78.9% | [20] 74.1%

Oc1ccc(CCn2c(O)c(/C=C3\CN=c4ccccc4=N3)sc2=S)cc1
inactive: [1] 59.1% | [2] 88.7% | [3] 78.7% | [4] 65.8% | [5] 83.3% | [7] 18.5% | [8] 82.1% | [9] 28.3% | [10] 103% | [11] 28% | [12] 22.9% | [13] 62.3% | [14] 26% | [15] 45.1% | [16] 75% | [17] 93.6% | [18] 20.7% | [19] 71.4% | [20] 62.4%
active: [6] -14.4%

CCN1CCN(c2cc(C(=O)Nc3nc(-c4cc(OC)c(OC)c(OC)c4)cs3)cc(C(F)(F)F)c2)CC1
inactive: [1] 79.4% | [2] 86.8% | [3] 78% | [4] 82.7% | [5] 57.3% | [6] 42.2% | [7] 67.6% | [8] 81.1% | [9] 49.1% | [10] 58.2% | [11] 74.9% | [13] 69.3% | [14] 47% | [15] 69.3% | [16] 65.1% | [17] 83.2% | [18] 75.6% | [19] 88.6% | [20] 42.1%
active: [12] 3.83%

O=C(Nn1c2c(sc1=Nc1ccccc1)C(=O)c1ccccc1C2=O)c1cc2ccc1CCc1ccc(cc1)CC2
active: [13] -69.3% | [20] 4.14%
inactive: [1] 30.6% | [2] 51.2% | [3] 99.8% | [4] 66.4% | [5] 71.9% | [6] 107% | [7] 68% | [8] 64% | [9] 81% | [10] 102% | [11] 71.7% | [12] 77.8% | [14] 40% | [15] 70.7% | [16] 67.7% | [17] 87.8% | [18] 92.6% | [19] 62.4%

O=C(/C=C/c1ccccc1)c1cccc(OCCCOc2cccc(C(=O)/C=C/c3ccccc3)c2)c1
inactive: [1] 95.5% | [2] 108% | [3] 105% | [4] 116% | [5] 101% | [6] 101% | [7] 90.3% | [8] 87.2% | [9] 92.9% | [10] 94.1% | [11] 100% | [12] 46.4% | [13] 107% | [14] 97.4% | [15] 94.9% | [16] 104% | [17] 94.2% | [18] 107% | [19] 96.4% | [20] 95%

NC(=O)c1c(NC(=O)c2ccccc2)sc2c1CCC(=O)C2
inactive: [2] 16.2% | [3] 88.2% | [4] 45.1% | [5] 11.6% | [8] 30% | [9] 28% | [11] 35% | [15] 18.7% | [16] 17.7% | [17] 33.4% | [18] 16.1% | [20] 20.9%
active: [1] 5.93% | [6] -11.5% | [7] -9.03% | [10] -49.9% | [12] 5.24% | [13] 7.31% | [14] 0.799% | [19] 4.86%

COC(C(=O)[C@@H](O)[C@@H](C)O)[C@@H]1Cc2cc3cc(O[C@H]4C[C@@H](O[C@H]5C[C@@H](O)[C@H](O)C(C)O5)[C@H](O)C(C)O4)c(C)c(O)c3c(O)c2C(=O)[C@H]1O[C@H]1C[C@@H](O[C@H]2C[C@@H](O[C@H]3C[C@@H](O)[C@H](OC)C(C)O3)[C@@H](O)C(C)O2)[C@H](O)C(C)O1 (stereo not given in full)
active: [1] -30.6% | [2] 7.45% | [3] 5.34% | [4] -6.87% | [5] 9.27% | [6] -2.22% | [7] -26.8% | [8] 3.24% | [9] 4.65% | [10] -44.4% | [12] 5.99% | [13] -30.7% | [15] -55.4% | [17] 8.2% | [18] -23.6% | [19] -21.7% | [20] -17.9%
inactive: [11] 12% | [14] 17.2% | [16] 14.2%

CN1CCN(c2ccc(NC(=O)c3cncnc3Nc3ccc(OCc4ccccn4)c(Cl)c3)cc2)CC1
inactive: [1] 70.1% | [2] 70.2% | [3] 62.2% | [5] 27.8% | [6] 45.7% | [7] 55.4% | [8] 25.9% | [11] 56.5% | [15] 27.9% | [16] 68.9% | [17] 61% | [19] 39%
active: [4] 3.8% | [9] -82.4% | [10] -3.55% | [12] -21.4% | [13] -55.1% | [14] -11.2% | [18] -12.7% | [20] -72.8%
